The panel holds about 83,000 compounds, 20% with a hit somewhere; the sample as a whole holds those more often.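 Activity criterion: percent growth below 10, measured after cells in 96-well plates were exposed to a single compound concentration for 48 hours.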 Unmarked numbers belong to inactive results. Active and inactive are the calls of the source.
Each molecule was assayed on HCC-2998 colon (assay: NCI-60 one-dose screen, 48 h (100 = growth as untreated, 0 = no growth, -100 = all killed)). Settings: 10 µM unless noted.
Procedure: Growth inhibition of the HCC-2998 human tumor cell line is measured as a screen for anti-cancer activity. Cells are grown in 96 well plates and exposed to the test compound for 48 hours. Compounds are tested at a single concentration, which is 10^-5 M for most compounds. The reported endpoint is percent growth (GI% or GIPRCNT), where numbers from 0 - 100% represent growth inhibition, and numbers from -100% - 0 represent cell death. For example, a value of 40 represents 60% growth inhibition. A value of 0 means no net growth occurred over the course of the experiment. A value of -40 indicates 40% of cells at the beginning of the experiment died by the end of the experiment. A value of -100 means all cells are dead at the end of the experiment.
NCI-60 Human Tumor Cell Lines Screen was performed using the standard one-dose NCI protocol, which is described in more detail at https://dtp.cancer.gov/discovery_development/nci-60/default.htm.
Compounds with GIPRCNT values below 10 were considered active. Activity score was based on GIPRCNT using the following formula: […]
Score is 0 for GIPRCNT values of 100 or above, 50 for GIPRCNT values of 0, and 100 for GIPRCNT values of -100.
`CCc1ccc(CCCC(=O)O)cc1` gave a growth of 117%.
`Nc1n[nH]c2ccc([C@H]3[C@@H]4C5CCC(C5)[C@@H]4c4c(ccc5[nH]ncc45)N3S(=O)(=O)C3CC3)cc12` (stereo not given in full) showed a growth of 18.4%.
`CCSC(SCC)c1ccc(Cl)cc1` showed a growth of 92.3%.
In the case of `COc1cc2c(c(OC)c1OC)CCC(c1cccc(C(=O)Nc3ccc(C#N)cc3)c1)O2` (stereo not given), the growth is reported as 73.1%.
Molecule `CCOC(=O)NC(C)C` has a growth of 103%.
`CC(=O)c1c(C)nc2ccccc2c1/C=C/c1ccc(F)cc1` showed a growth of 99%.
Work on `CCOC(=O)c1ccc2c(c1)nc(-c1ccccc1)n2C1CCCCC1` yielded a growth of 91.6%.
For `COc1ccc(OC)c(/C=N/Nc2ncnc3c2c(C)nn3C)c1`, the growth was 102%.
With `CCc1ncnc2c1ccn2C(C)c1ccc(OC)c(F)c1` (stereo not given) the growth was 56.6%.
`Cc1ccc(C2=Nc3c(N)ncnc3NC(c3cccc(Nc4ccnc5cc(C(F)(F)F)ccc45)c3)C2)cc1` (stereo not given) was tested, and the growth was 31%.
For `C=CC[Se]C(=O)Cc1c(C)n(C(=O)c2ccc(Cl)cc2)c2ccc(OC)cc12`, the growth was 4.27% (active).
`CSc1nc2ccccc2cc1/C=C1/C=C(c2ccccc2)NC1=O` gave a growth of 93.2%.
`Cc1cc(N2CCCCC2)cc(C)c1-c1csc(NC(=O)c2ccncc2)n1` was tested, and the growth was 97.4%.
With `CCCC/C=C/[C@@H]1C[C@H]1CCO` the growth was 102%.
`COc1ccccc1CNc1c2ccccc2nc2ccccc12` was tested, and the growth was 38.8%.
With `C1CN(SSN2CCOCC2)CCO1` the growth was 90.7% [100 µM].
In the case of `N=C(N)c1ccc(-c2ccc(-c3ccc(Cl)c(Cl)c3)s2)nc1`, the growth is reported as -61.9% (active).
`Cc1[nH]c(=O)[nH]c(=O)c1Br` showed a growth of 87.8%.
In the case of `CCOC(=O)n1ccn(C)c1=S`, the growth is reported as 106%.
In the case of `Nc1c(C(=O)Nc2ccncc2)sc2nc3c(cc12)C(O)CCC3` (stereo not given), the growth is reported as 96.7%.
Molecule `Cn1c(=O)c2nc(/C=C/c3ccccc3)c(=O)[nH]c2n(C)c1=S` has a growth of 106%.
In the case of `COc1cc(/C=C/C(=O)c2ccc(F)cc2)ccc1OCCCCOc1ccc(/C=C/C(=O)c2c(C)nc3ccccc3c2C)cc1OC`, the growth is reported as 100%.
For `CCCC/C(CC)=N\NS(=O)(=O)c1ccc([N+](=O)[O-])cc1`, the growth was 107%.
`COc1ccc(C2=Nc3c(N)nc(N)nc3NC(c3cccc(Nc4ccnc5cc(C(F)(F)F)ccc45)c3)C2)cc1` (stereo not given) showed a growth of 72.2%.
Work on `CCOCCNC1=C(Cl)C(=O)c2ccccc2C1=O` yielded a growth of 112%.
Work on `NC(=O)c1c(NC(=O)c2ccc3ccccc3c2)sc2c1CCC(=O)C2` yielded a growth of 107%.
Molecule `COc1ccc(NC(=O)c2sc3nc(C)c(C(=O)/C=C/c4ccccc4)cc3c2N)cc1` has a growth of 25.2%.
Molecule `O=C(NCc1ccc(Cl)cc1Cl)C1CCC(=O)N1c1cccs1` (stereo not given) has a growth of 93.4%.
In the case of `Cc1ccc(CNc2ccc3nc(CCC4CCCCC4)[nH]c3c2)cc1`, the growth is reported as -25.2% (active).
In the case of `COc1ccc(\C=N/N=C(N)/C(N)=N\N=C/c2ccc(OC)cc2)cc1`, the growth is reported as 110%.
`Clc1cc(Cl)c(Cl)c(-c2nnc(SCc3ccncc3Br)o2)c1` was tested, and the growth was 58.6%.
For `COc1cc(OC)c(/C=C/C(=O)c2c(OC)cccc2OC)c(OC)c1`, the growth was 0.761% (active).
In the case of `C/C(=N\O)c1ccc(Cl)cc1`, the growth is reported as 95.9%.
`CCC(=C(c1ccc(OCCN2CCCCC2)cc1)c1ccc(OCCN2CCCCC2)cc1)c1ccc(Cl)cc1` was tested, and the growth was -87% (active).
`CC1=C([Se]CC(OC(=O)CC[Se]c2ccccc2)C(=O)NC(C)(C)C)C(=O)c2ccccc2C1=O` (stereo not given) was tested, and the growth was -87.2% (active).
For `COc1ccc(/C=C/C(=O)c2cccc(OCCCCOc3cccc(C(=O)/C=C/c4ccc(OC)c(OC)c4)c3)c2)cc1OC`, the growth was 116%.
Molecule `Fc1cc2c(cc1Cl)N(c1ncnc3ccc(-c4ccc5n[nH]nc5c4)cc13)CC2` has a growth of 92.1%.
Work on `CN(C)CCNC(=O)c1ccc(-c2nc3ccc4[nH]ncc4c3c3c2C2CCC3C2)cc1` (stereo not given) yielded a growth of 38.5%.
Molecule `COC(=O)CC[C@@H]1O[C@@H](c2cccc(C(F)(F)F)c2)[C@@H](O)[C@H]1O` has a growth of 114%.
Work on `S=c1sc2c(Cl)nc(-c3cccnc3)nc2n1-c1ccccc1` yielded a growth of 39.6%.

From PubChem BioAssay (NCI)
